Shown is part of a subset that was picked to be rich in hits.
TbREL1 primary = TbREL1 RNA ligase inhibitors, primary screen, biochemical, FRET fluorescence. RNA-editing ligase 1, mitochondrial (Trypanosoma brucei brucei), P86926. TbREL1 RNA ligation. inhibition, % at 9.66 µM. 89,000 compounds, 0.49% hits. AID 1117264, 2014;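 active = inhibition above the mean inhibition across all screened compounds plus 3 SD, cut at about 11% in these data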
Target sequence (P86926 whole entry, looked up): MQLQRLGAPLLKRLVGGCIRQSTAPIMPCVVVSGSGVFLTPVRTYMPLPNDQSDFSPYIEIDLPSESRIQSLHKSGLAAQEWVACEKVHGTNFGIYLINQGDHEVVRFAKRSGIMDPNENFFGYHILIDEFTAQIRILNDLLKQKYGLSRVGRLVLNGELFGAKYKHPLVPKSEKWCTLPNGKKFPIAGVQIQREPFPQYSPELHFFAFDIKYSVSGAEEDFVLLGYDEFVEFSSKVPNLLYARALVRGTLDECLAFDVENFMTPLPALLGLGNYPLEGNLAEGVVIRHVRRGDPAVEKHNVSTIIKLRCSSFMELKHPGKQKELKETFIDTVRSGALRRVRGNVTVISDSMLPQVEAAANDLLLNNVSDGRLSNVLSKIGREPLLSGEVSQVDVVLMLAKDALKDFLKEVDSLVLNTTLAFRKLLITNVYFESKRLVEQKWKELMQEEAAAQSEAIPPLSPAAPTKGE
Hits are given with their value; n = inactive.

SMILES | TbREL1 primary
O=C1c2sc3nc4n(c(=O)c3c2CCC1Br)CCCCC4 (stereo not drawn) | 16
COC(=O)C1=C(C)N(Cc2ccc(F)cc2)C(=S)NC1c1ccc(Cl)cc1 (stereo not drawn) | n
CN1CCN(c2ccc(NC(=O)c3cccs3)cc2)CC1 | n
Cc1ccc(S(=O)(=O)Nc2cc(C(=O)O)ccc2N2CCC(C)CC2)cc1C | n
O=C(CSc1nnc(-c2cccnc2)n1-c1ccccc1)Nc1ccc2c(c1)OCCO2 | n
COc1cccc(/C=N/NC(=O)CNC(=O)CCc2ccccc2)c1O | n
O=C(Cc1cc(=O)[nH][nH]1)N/N=C/c1ccccc1C(F)(F)F | n
O=S(=O)(c1ccc(Br)s1)N1CCC(c2nc3ccccc3o2)CC1 | n
C#CCOCCOCCOCCNc1nc(N2CCN(C(=O)Cn3cc(CCCN=C(N)N)nn3)CC2)nc(N2CCN(C(=O)[C@H]([C@@H](C)O)n3cc(CCCCN)nn3)CC2)n1 | n
Cn1c(SCC(=O)Nc2ccccc2-c2ccccc2)nnc1-c1cnccn1 | n
COc1cc(OC)c(-c2c3cc(O)c(=O)cc-3oc3cc(O)c(O)cc23)cc1OC | 20
CCCCN1CC[C@H](C)Oc2cc(Br)ccc2S1(=O)=O | n
CCCCCCCC(=O)N[C@H]1CC[C@@]23CCCN2C(=O)CCC[C@H]3[C@H]1C | n
COc1ccc(CN(C)CCc2ccccn2)c(OC)c1OC | 18.5
CC(C)(C)C(=O)Nc1nnc(SCc2cccc(F)c2)s1 | n
O=C(C1CCCN(S(=O)(=O)c2ccccc2[N+](=O)[O-])C1)N1CCN(Cc2ccccc2)CC1 (stereo not drawn) | n
Cc1occc1C(=O)N/N=C/C(Br)=C/c1ccccc1 | 11.0
C#CCOCCOCCOCCNc1nc(N2CCOCC2)nc(N2CCN(C(=O)CCCCCCCCCCNC(=O)[C@@H](CCC(=O)O)n3cc(CCCCCN)nn3)CC2)n1 | n
C#CCOCCOCCOCCNc1nc(N2CCN(C(=O)[C@H]([C@@H](C)O)n3cc(CCCCN)nn3)CC2)nc(N2CCN(C(=O)[C@H]([C@@H](C)CC)n3cc(CCCN=C(N)N)nn3)CC2)n1 | 12
COC(=O)[C@H](Cc1ccc(O)cc1)NC(=O)Cn1ccc(NC(=O)OCc2ccccc2)nc1=O | n
C=CC(=O)Nc1ccc(N(C)c2ccnc(Nc3ccc(N4CCN(C)CC4)cc3)n2)cc1 | 12
COc1ccc(-c2nnc(SCC(=O)NN=C/C=C\c3ccco3)n2-c2ccc(OC)cc2)cc1 | n
CN1CC(=O)N2[C@@H](C[C@]3(c4c[nH]c5ccccc45)c4ccccc4N(S(=O)(=O)c4ccccc4)[C@H]23)C1=O | n
COc1ccccc1-c1nnc2n1N=C(c1ccc3c(c1)OCO3)CS2 | n
O=C(CCl)Nc1ccc(C(=O)NCC2COc3ccccc3O2)cc1 (stereo not drawn) | n
SMILES | TbREL1 primary
COc1cc(NC(=O)c2csc(N)n2)cc(C(=O)Nc2cccc(C(F)(F)F)c2)c1 | n
Cc1occc1C(=O)N/N=C/c1ccc[nH]1 | n
CN(C)CCN(C(=O)c1ccc2c(c1)CCCC2)c1nc2c(F)cccc2s1 | n
Brc1ccc(-c2nn3c(-c4ccccc4)nnc3s2)cc1 | n
OC(CNC1Cc2ccccc2C1)COc1ccc(F)cc1 (stereo not drawn) | n
c1cc(-c2nnc3n2N=C(c2ccc4c(c2)OCO4)CS3)ccn1 | n
Cc1ccc(NC(=O)CCS(=O)(=O)c2ccccc2)c(C)c1 | n
COc1ccc(Cn2c(C)nc3c(c2=O)c2nc4ccccc4nc2n3Cc2ccco2)cc1 | 11.1
N#Cc1c(Cl)c(Cl)c2nnc(-c3ccc(Br)cc3)n2c1Cl | 16.1
CCOC(=O)[C@]12CCCC=C1N(CCCOC)C(=O)[C@@H]2CC(=O)NCC12CC3CC(CC(C3)C1)C2 | n
COC(=O)c1ccccc1-c1c2ccc(=N)cc-2oc2cc(N)ccc12 | n
O=C(Nc1ccccc1C(F)(F)F)O[C@@H]1CC[C@@]23CCCN2C(=O)CCC[C@H]3C1 | n
COC(=O)[C@]12C[C@H](CC(=O)NCCc3ccccc3OC)C(=O)N(Cc3ccco3)C1=C[C@H](C1CCCC1)O[C@@H]2C | n
Cc1cc(C)c2sc(N(CCCN(C)C)C(=O)c3ccc(Br)s3)nc2c1 | n
C#CCOCCOCCOCCNc1nc(N2CCOCC2)nc(N2CCN(C(=O)CCCCCCCCCCNC(=O)[C@@H]([C@H](C)CC)n3cc(CCCCCN)nn3)CC2)n1 | 13.5
C[C@H]1C2CC(OC(=O)NCc3ccccc3)C(C2)[C@H]2CCCCN21 (stereo partly drawn) | n
CCc1ccc2nc(N(CCCN(C)C)C(=O)c3ccc(S(=O)(=O)N4CCCC4)cc3)sc2c1 | n
Cc1cn(CC(=O)N[C@H](C)c2cccc3ccccc23)c(=O)[nH]c1=O | n
COc1ccc(N2CCN(CCCNC(=O)Cn3c(=O)c4cccn4c4cccnc43)CC2)c(OC)c1 | n
COc1cc(O)c2c(=O)c3c(O[C@H]4O[C@@H](CO)[C@H](O)[C@@H](O)[C@@H]4O)ccc(O)c3oc2c1 | n
CCN(Cc1ccccc1)C(=O)C1CCCN(c2ncccn2)C1 (stereo not drawn) | n
O=C1C2C(C(=O)N1Cc1ccco1)C1C=CC2C12CC2 (stereo not drawn) | n

High-throughput results deposited in PubChem BioAssay by The Scripps Research Institute Molecular Screening Center.
